The first test deals with Serine/threonine-protein kinase PAK 2 (Homo sapiens) (UniProt Q13177). As to conditions: at 1 µM.
Chain of Serine/threonine-protein kinase PAK 2 (Homo sapiens) (Q13177 whole entry): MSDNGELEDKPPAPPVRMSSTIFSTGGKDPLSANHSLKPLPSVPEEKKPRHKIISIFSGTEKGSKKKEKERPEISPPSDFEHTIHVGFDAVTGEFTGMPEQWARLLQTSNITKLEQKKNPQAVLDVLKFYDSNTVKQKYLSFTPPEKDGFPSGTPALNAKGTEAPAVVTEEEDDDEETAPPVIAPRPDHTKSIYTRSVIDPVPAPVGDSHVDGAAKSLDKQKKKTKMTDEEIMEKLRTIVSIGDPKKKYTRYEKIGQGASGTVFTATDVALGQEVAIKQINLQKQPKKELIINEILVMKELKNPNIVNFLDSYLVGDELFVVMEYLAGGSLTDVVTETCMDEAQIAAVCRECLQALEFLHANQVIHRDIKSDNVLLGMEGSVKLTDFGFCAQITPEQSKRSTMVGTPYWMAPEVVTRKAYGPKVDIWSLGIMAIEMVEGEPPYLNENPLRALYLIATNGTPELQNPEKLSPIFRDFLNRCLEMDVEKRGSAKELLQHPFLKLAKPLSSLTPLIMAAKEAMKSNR
Chain of Serine/threonine-protein kinase PAK 3 (Homo sapiens) (O75914 whole entry, looked up): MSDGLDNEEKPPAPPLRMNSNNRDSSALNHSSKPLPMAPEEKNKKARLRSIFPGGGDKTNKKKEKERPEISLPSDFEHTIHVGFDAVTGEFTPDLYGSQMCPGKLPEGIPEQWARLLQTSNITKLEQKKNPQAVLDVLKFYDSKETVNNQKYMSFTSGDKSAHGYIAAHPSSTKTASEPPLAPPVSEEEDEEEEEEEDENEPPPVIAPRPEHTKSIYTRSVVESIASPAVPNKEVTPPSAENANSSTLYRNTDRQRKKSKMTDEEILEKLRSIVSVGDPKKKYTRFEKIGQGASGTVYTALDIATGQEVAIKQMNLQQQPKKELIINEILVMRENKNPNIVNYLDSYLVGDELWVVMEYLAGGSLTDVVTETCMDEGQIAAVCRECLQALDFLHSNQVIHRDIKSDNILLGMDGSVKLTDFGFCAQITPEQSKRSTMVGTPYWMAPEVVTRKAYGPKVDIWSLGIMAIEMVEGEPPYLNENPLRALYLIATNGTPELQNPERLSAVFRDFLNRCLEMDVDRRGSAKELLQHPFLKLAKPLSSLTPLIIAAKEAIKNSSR
In the case of `Fc1ccc(-c2c(-c3ccncc3)nc3n2CCS3)cc1`, the inhibition was determined as 0.49%.
The same measure, in the same setting: in the case of `Fc1ccc(-c2ncn(C3CCNCC3)c2-c2ccnc(Oc3ccc4c(c3)OCO4)n2)cc1` it was 2.56%; in that of `Nc1nccc(-c2c(-c3ccc(F)cc3)ncn2C2CCC(O)CC2)n1` (centres undefined), -0.18%.
In the case of `c1ccc(-c2n[nH]cc2-c2ccnc(-c3ccc(OCCN4CCOCC4)cc3)c2)nc1`, the inhibition worked out at 0.57%.
On the same count and under the same terms, in the case of `COc1cccc(/C=N/Nc2ncnc3c2cnn3-c2cccc(OC)c2)c1` it was 1.26%; in that of `CCS(=O)(=O)c1ccc(OC)c(Nc2ncc(-c3cccc(-c4ccccc4F)c3)o2)c1`, -0.6%.
Turning to `Fc1ccc(-c2ncn(C3CCNCC3)c2-c2ccnc(Oc3ccc(Oc4ccccc4)cc3)n2)cc1`, the inhibition was 3.52%.
The same measure, in the same setting: in the case of `NCc1ccc(-n2c(-c3nonc3N)nc3cnccc32)cc1` it was 4.52%.
Same read-out and setting: in the case of `CCc1nccc2c1nc(-c1nonc1N)n2CC` it was 1.13%.
For `COc1cc2ncn(-c3cc(OCCc4ccccc4)c(C(N)=O)s3)c2cc1OC`, the inhibition was -0.01%.
Consider `FC(F)(F)c1cccc(Nc2nccc(-c3cnn4nc(-c5ccccc5)ccc34)n2)c1`, for which the inhibition was found to be 0.77%.
The same measure, in the same setting: in the case of `COC(=O)Nc1nc2ccc(Sc3ccc(NC(=O)Nc4cc(C(F)(F)F)ccc4F)cc3)cc2[nH]1` it was 0.18%; in that of `COc1ccc(C2=C(N3CCc4ccccc43)C(=O)NC2=O)cc1`, 1.57%; in that of `CN1CCN(CCCNc2nc3ccc(Oc4ccc(NC(=O)Nc5cc(C(F)(F)F)ccc5F)cc4)cc3[nH]2)CC1`, 1.06%.
On the same count and under the same terms, in the case of `CCC(=O)Nc1ccc(C)c(-c2ccc(C(=O)NCC3CC3)cc2)c1` it was 0.8%; in that of `CN(c1ccc(NC(=O)Nc2c(Cl)cccc2Cl)cc1)c1ccnc(Nc2cccc(CS(C)(=O)=O)c2)n1`, 1.61%.
Still for that read-out and setting: in the case of `NS(=O)(=O)c1ccc(N/N=C2\C(=O)Nc3ccc(C(=O)NCCCn4ccnc4)cc32)cc1` it was 2.78%.
With `Cc1ccc(NC(=O)c2ccoc2)cc1-c1ccc(C(=O)NCC2CC2)cc1`, the inhibition was -1.68%.

A further test concerns the target Serine/threonine-protein kinase PAK 3 (Homo sapiens) (UniProt O75914). As to conditions: at 0.1 µM.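 Also: mean percent inhibition of PAK3, measured in a screen of the GSK published kinase inhibitor set.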
As to `Fc1ccc(-c2ncn(CCCN3CCOCC3)c2-c2ccncc2)cc1`, the inhibition amounted to 0.6%.
Same read-out and setting: in the case of `COc1ccc2cc(-c3c(-c4ccncc4)nc(-c4ccc([S+](C)[O-])cc4C)n3C)ccc2c1` (centres undefined) it was -0.99%.
As for `c1ccc(Oc2ccc(Nc3ncc(-c4ccccc4)o3)cc2)cc1`, the inhibition was 0.64%.
On the same count and under the same terms, in the case of `C[C@@H](Oc1cc(-n2cnc3ccc(OC4CCN(C)CC4)cc32)sc1C(N)=O)c1ccccc1Cl` it was 5.07%; in that of `NC(=O)c1cc(-c2ccncc2)cc(-c2ccccc2)c1N`, 7.15%.
Same read-out and setting: in the case of `O=C(NCC1CC1)c1ccc(-c2cccc(C(=O)NC3CC3)c2)cc1` it was 2.9%; in that of `O=C1Nc2ccccc2/C1=C/Nc1ccc(-n2cncn2)cc1`, 5.31%; in that of `CN(C)c1ccc2c(c1)/C(=C/Nc1ccc(S(N)(=O)=O)cc1)C(=O)N2`, 1.32%.
Same read-out and setting: in the case of `C[C@@H](Oc1cc(-n2cnc3ccc(OCC4CCN(C)CC4)cc32)sc1C(N)=O)c1ccccc1Cl` it was 6.02%.
In the case of `CN(C)CCCNc1nccc(-c2c(-c3ccc(F)cc3)nn3cc(C(F)(F)F)ccc23)n1`, the inhibition was determined as 1.76%.
Still for that read-out and setting: in the case of `COc1ccc2ncn(-c3cc(O[C@H](C)c4ccccc4Cl)c(C(N)=O)s3)c2c1` it was 5.49%; in that of `CN(C)CCOc1ccc(-c2cc(-c3ccc4c(c3)CCC4=NO)c(-c3ccncc3)o2)cc1`, -1.69%; in that of `Cc1nnc(-c2ccc(C)c(-c3ccc(C(=O)NCc4ccc(Cl)cc4)cc3)c2)o1`, 4.16%.
On the same count and under the same terms, in the case of `O=C(Nc1n[nH]c2nc(-c3ccco3)ccc12)C1CC1` it was 0.51%; in that of `CCc1ccc(Oc2nccc(-c3c(-c4ccc(F)cc4)ncn3C3CCNCC3)n2)cc1`, 4.22%; in that of `Fc1ccc(-c2c(-c3ccncc3)nc3n2CCS3)cc1`, 2.55%.
For the compound `Fc1ccc(-c2ncn(C3CCNCC3)c2-c2ccnc(Oc3ccc4c(c3)OCO4)n2)cc1`, the inhibition was found to be 6.04%.
Still for that read-out and setting: in the case of `Nc1nccc(-c2c(-c3ccc(F)cc3)ncn2C2CCC(O)CC2)n1` (centres undefined) it was -3.15%; in that of `c1ccc(-c2n[nH]cc2-c2ccnc(-c3ccc(OCCN4CCOCC4)cc3)c2)nc1`, 3.54%; in that of `COc1cccc(/C=N/Nc2ncnc3c2cnn3-c2cccc(OC)c2)c1`, 2.7%.
The same measure, in the same setting: in the case of `CCS(=O)(=O)c1ccc(OC)c(Nc2ncc(-c3cccc(-c4ccccc4F)c3)o2)c1` it was -0.65%; in that of `Fc1ccc(-c2ncn(C3CCNCC3)c2-c2ccnc(Oc3ccc(Oc4ccccc4)cc3)n2)cc1`, 4.8%; in that of `NCc1ccc(-n2c(-c3nonc3N)nc3cnccc32)cc1`, 5.94%.
The same measure, in the same setting: in the case of `CCc1nccc2c1nc(-c1nonc1N)n2CC` it was 0.51%.
As to `COc1cc2ncn(-c3cc(OCCc4ccccc4)c(C(N)=O)s3)c2cc1OC`, the inhibition is 2.35%.
For `FC(F)(F)c1cccc(Nc2nccc(-c3cnn4nc(-c5ccccc5)ccc34)n2)c1`, the inhibition is 2.74%.

The values above are taken from ChEMBL document CHEMBL1961873, “Compounds: GSK PKIS; Assays: Nanosyn kinase panel” (2012).
